Reference: PubChem BioAssay AID493073 (Broad Institute, 2011)
The campaign covered roughly 1,200 compounds. About 810 (68%) were called active. How the calls were made is not given here. So high a share suggests a set chosen from earlier hits. The list is a sample of the results. Results with a measured potency or affinity are listed apart.

Assay: reducers of TRPM1 reporter luminescence, concentration series – cell-based, SK-MEL-5, cherry-picked, set 3, MITF inhibitor project, dose response (AID 493073)
Conditions: SK-MEL-5 TRPM1 promoter luciferase, 24 h; series mostly up to 35 µM

outcome, inactive:
COCCNC(=O)c1cc2sc3ccccc3c2s1
FC(F)(F)Oc1ccc(-c2cn3cccnc3n2)cc1
O=C(CNC(=O)c1ccc(Br)cc1)c1ccccc1
Clc1ccccc1CSc1nnc(-c2ccncc2)o1
O=C(Nc1nc2ccccc2s1)Nc1ccc(F)cc1F
Cc1ccc(C(=O)Nc2nc3ccc(Cl)cc3s2)o1
Cc1ccc2nc(NC(=O)c3ccc(Br)o3)sc2c1
COC(=O)c1ccc(COc2ccc(C)cc2[N+](=O)[O-])o1
COc1ccc2oc3ccc(OC)cc3c(=O)c2c1
Cc1cc(NC(=O)c2ccc(Cl)cc2Cl)no1
O=C(Nc1cccnc1Cl)c1cc(-c2ccco2)on1
CC1CCN(c2ccc(NC(=O)c3cccnc3)cc2)CC1
NNC(=O)Cn1c(SCc2ccccc2)nc2ccccc21
COC(=O)c1ccc(COc2ccc3c(c2)CCC3)o1
O=C(Nc1nc2ccsc2c(=O)s1)C1CCC1
O=C(O)C1CCN(C(=O)OCc2ccccc2)CC1
CCOc1ccccc1-c1nc(-c2ccc(C)nc2OC)no1
Cc1ccc(-c2nc(-c3ccncc3)no2)cc1C
Fc1ccccc1-c1nc(-c2ccncc2)no1
Clc1ccc(-c2nc(-c3ccncc3)no2)c(Cl)c1
Cc1ccc(SCCC(=O)N2CCC(C)CC2)cc1
O=C(Nc1ccc(Cl)cc1)C1C2CCCCC21 (stereo not drawn)
N/C(=N\OC(=O)c1ccncc1)c1cccc([N+](=O)[O-])c1
N/C(=N\OC(=O)c1ccccc1Cl)c1cccc([N+](=O)[O-])c1
CCn1c(=O)c(C(=O)NCc2ccccc2Cl)c(O)c2ccccc21
Cc1ccc(SCc2cn3cc(Cl)ccc3n2)cc1
N/C(=N\OC(=O)c1cccc(F)c1)c1cccc([N+](=O)[O-])c1
Cc1ccccc1OCc1nc2c3cnn(C)c3ncn2n1
Cc1ccc(OCCNCc2ccccc2)c(C)c1
CC(C)(C)c1ccc(OCCn2ccccc2=O)cc1
COc1ccc(NC(=O)c2cc(-c3ccccc3Cl)on2)cc1
O=C1c2ccccc2C(=O)N1CCOc1ccccc1
CC(C)c1nnc(NC(=O)CCC2CCCCC2)s1
CC(C)(C)C1CCC(OC(=O)CN2CCCCC2)CC1 (stereo not drawn)
COc1ccc(C2C(C#N)=C(N)Oc3c2oc(CO)cc3=O)cc1 (stereo not drawn)
O=C(Nc1ccc2ncccc2c1)c1ccccc1Br
CC(=O)c1ccc(N/C=C/C(=O)c2ccc(Br)cc2)cc1
Oc1ccccc1/C=N/Nc1cccc2cccnc12
Cc1ccc2nc(Cc3ccc(N)cc3)oc2c1
CCOc1ccccc1NC(=O)C1C2CCC(O2)C1C(=O)O (stereo not drawn)
COc1ccc(-c2cc(-c3ccc(OC)c(OC)c3)n[nH]2)c(O)c1
COc1ccc(C(=O)NCC(=O)c2ccccc2)cc1
COc1ccc(C(=O)NCCSc2ccccc2C)cc1
COc1cccc(CNc2nc3ccccc3n2C)c1O
Cc1cc(C(F)(F)F)c2c(N)c(C(=O)Nc3cc(C)on3)sc2n1
Cc1cc(C)c2c(N)c(C(=O)N/N=C/c3ccccc3)sc2n1
CCc1cc(C=NC2CCCCC2)c(O)s1
Cc1ccccc1NCc1nc2ccccc2n1C
O=C(NCc1ccco1)c1ccc(COCC(F)(F)F)cc1
CN(C)c1ccc(/C=C/c2cccc[n+]2[O-])cc1
Cc1ccc(O)c(NC(=O)c2ccc3c(c2)C(=O)N(CC(C)C)C3=O)c1
Clc1nccnc1N/N=C/c1ccc(Br)cc1
COc1cccc(/C=N/NC(=O)c2cccs2)c1
N/C(=N\OC(=O)Cc1cccs1)c1ccccc1
O=C(NC1CCCCC1)c1cc2cc(Br)ccc2o1
COc1cccc(-c2ccc3c(N)c(C(=O)NC4CC4)sc3n2)c1
O=C(NC1CCCCCC1)c1cc2ccccc2oc1=O
N#C/C(C(=O)c1ccccc1)=C1/CCCCCN1
CCOc1ccc(N=C(C)C2=C(O)c3ccccc3C2=O)cc1
Cn1c(COc2ccccc2Br)nc2ccccc21
NC(=O)c1c(NC(=O)c2cccnc2)sc2c1CCCCC2
CCOc1cc(/C=N/N=C(N)N)ccc1OCc1ccc(Cl)cc1
Cc1ccc(COc2ccc(C)nc2[N+](=O)[O-])cc1
O=C(Nc1ccc(Cl)cc1)N1CC=CCC1
CC(C)(CO)NC(=O)c1ccc2nc(Cc3cccc(Cl)c3)oc2c1
Cc1ccc(C(=O)c2coc3ccc(O)c(Cl)c23)cc1
OCc1ccc(N=Nc2ccccc2)cc1
Cc1ccc(OCCCCN2CCCCC2)c(Br)c1
O=C(Cc1cccs1)NCc1ccc(Cl)cc1Cl
O=C(CCC(=O)c1ccc[nH]1)c1ccc(Cl)cc1
COc1nc(NC2CCCCC2)nc(NC(C)(C)C)n1
C#Cc1cccc(NC(=O)CSc2nnc(-c3ccc(C(F)(F)F)cn3)o2)c1
Cn1c(COc2ccccc2)nc2ccccc21
COc1ccc(NCc2nc3ccccc3n2C)cc1
COc1cc(CN2CCC(C(=O)NCCC(C)C)CC2)ccc1OCc1ccccc1
COc1cccc(/C=C/C(=O)c2ccc3c(c2)OCCO3)c1OC
COc1ccc(C(=O)Nc2ccc3c(c2)OCCO3)cc1Br
COc1ccc(N(CC(=O)NCC2CCCO2)S(=O)(=O)c2ccccc2)cc1OC (stereo not drawn)
CC(=O)Nc1cccc(-c2nnc(-c3ccccc3)o2)c1
O=C(CN1CCCCC1)Nc1scc2c1c(=O)oc1ccccc12
CCN(CC)CCNC(=O)C1CCN(S(=O)(=O)c2c(C)noc2/C=C/c2ccccc2F)CC1
Cc1cc(/C(N)=N/OC(=O)Nc2ccc(Cl)cc2)no1
Cc1cccc(NC(=O)c2cnn(-c3ccccc3)c2C)c1C
Cc1ccsc1C(=O)OCC(=O)Nc1sccc1C(N)=O
CCCCC(=O)N/C(N)=N/c1nc2ccccc2o1
Cc1ccc(-c2nc(C#N)c(NCc3ccco3)o2)cc1
O=C(NCC1CCCO1)c1cc(-c2ccc(Cl)cc2Cl)on1 (stereo not drawn)
Cc1cccc(-c2nc(C#N)c(NCc3ccco3)o2)c1
O=C(Nc1ccc2nn(-c3ccccc3)nc2c1)c1ccco1
CNc1oc(/C=C/c2cccc(OC)c2)nc1C#N
Cc1cc(Cl)ccc1NC(=O)c1ccc2c(c1)OCO2
CC(C)C(=O)Nc1cccc(NC(=O)c2cc3ccccc3o2)c1
O=C1CN(c2ccccc2)C(=S)N1C(=O)c1ccc(Br)cc1
N=c1n(CC(=O)c2ccc([N+](=O)[O-])cc2)c2ccccc2n1Cc1ccc(Cl)cc1
Cc1c(C=O)c2cc(OCc3ccccc3)ccc2n1C
CC1CCCC(C)N1CCCNC(=O)c1cc2c(s1)-c1ccccc1OC2 (stereo not drawn)
COc1ccccc1/C=C/C=N/NC(=O)c1cccs1
Cc1ccc(SCCSc2ncccn2)cc1
CC(C)(C)c1cc(NCCCn2ccnc2)n2ncc(-c3ccccc3)c2n1
Nc1c(-c2ccccc2)cnc2c(-c3ccccc3)cnn12
c1cc(CSc2nnc(-c3ccc4c(c3)OCO4)o2)ccn1
O=C(Nc1nc2ccccc2s1)c1ccccc1[N+](=O)[O-]
Cc1ccc(NC(=O)Nc2ccccc2)nc1
COc1cc(SC)ccc1C(=O)NCCOc1ccccc1Cl
Cc1cnn(C(=S)NCCc2ccccc2)c1
COc1ccc(C)c2sc(N(CCN(C)C)C(=O)/C=C/c3cccs3)nc12
CN(C)CCCN(C(=O)CCc1ccccc1)c1nc2ccc(Br)cc2s1
O=C(CSC(=S)N1CCCCC1)c1c(F)cccc1F
COC(=O)c1c(C)[nH]c(/C=N/Nc2ccccc2)c1C
COc1ccc(CNC(=O)CN2C(=O)C3C4C=CC(C4)C3C2=O)cc1 (stereo not drawn)
COc1cc(CN2CCC(C(N)=O)CC2)ccc1OCc1ccccc1
O=C(Nc1cc2c(cc1Cl)OCCO2)c1ccco1
CCOC(=O)c1sc(-c2ccccc2)cc1N
Cc1nn2c(N)c(-c3ccccc3)cnc2c1-c1ccccc1
CC(=O)Nc1cccc2c1Cc1ccccc1-2
CN(C)CCNC(=O)COc1ccc(C23CC4CC(CC(C4)C2)C3)cc1
Cc1ccc(-n2ncc3c(SCC(N)=O)ncnc32)cc1C
Cn1c(/C=C/c2ccc(Cl)cc2)nc2ccccc2c1=O
Fc1cccc(Cl)c1CSc1nnc(-c2ccncc2)o1
Cc1ccc(OCC(=O)Nc2ccccc2F)cc1
CSc1nc(N)n2nc(-c3ccc(Cl)cc3)cc2n1
COc1ccc(NC(=O)Nc2ccc(F)c(F)c2)c(OC)c1
O=[N+]([O-])c1ccccc1OCCOc1ccccc1[N+](=O)[O-]
O=C(c1cc2ccccc2oc1=O)N(Cc1ccccc1)C1CCS(=O)(=O)C1 (stereo not drawn)
O=C(CCCc1ccccc1)N1CCN(C2CCCCC2)CC1
c1ccc(OCc2nc3ccccc3[nH]2)cc1
N=C1C(c2nc3ccccc3[nH]2)=C(O)CN1C1CCCCC1
Cc1c(C(=O)N(CCO)Cc2ccccc2)oc2c(F)cccc12
